High-throughput results (PubChem BioAssay)
aSyn rescue: alpha-synuclein toxicity inhibition in yeast. 370,000 compounds, 0.14% hits. Yeast expressing alpha-synuclein, growth rescue, BacTiter-Glo, 24 h. Potency, µM (titrated, usually from 46.1 µM), inactives show at the top dose growth rescue (activation), usual class: activators; note: % of control where 0% means no effect; nearly all actives have a fitted effect of over 65% in size
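Readout is rescue of growth in alpha-synuclein-expressing yeast, so inhibitors of toxicity appear as activators. Growth after 24 hr at 30 deg C in galactose medium is quantified by luminescence.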
TDP43 rescue: inhibitors of TDP-43 toxicity in yeast; AID 652104; TDP-43 expressing yeast growth rescue, BacTiter-Glo, 24 h; Potency, µM (series often up to 46.1 µM), inactives show at the top dose growth rescue (activation), most hits filed as activators; 410,000 compounds, 1.8% hits; note: % of control where 0% means no effect; nearly all actives have a fitted effect of over 50% in size
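Luminescence from BacTiter-Glo reports growth of TDP-43-expressing yeast after 24 hr at 30 deg C with compound. Cells were raffinose-pregrown to mid-log, then seeded in galactose medium at OD600=0.02.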
FUS yeast rescue: rescues growth of FUS-expressing yeast. Potency, µM (titrated, usually from 76.6 µM), actives largely listed as activators. 390,000 compounds, 0.24% hits. S. cerevisiae FUS-expressing, growth rescue, OD600, 24 h;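 note: plate controls were DMSO vehicle for no effect and reference control for full effect; nearly all actives have a fitted effect of over 55% in size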
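Yeast expressing FUS under galactose induction, OD 0.005 in 2% galactose medium; compounds in a dilution series, 24 h at 30C. Growth rescue by absorbance at 600 nm; CP55940 positive control, DMSO negative.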
Abeta rescue: restores growth of yeast expressing A-beta42 peptide. yeast expressing A-beta42, growth rescue, OD600, 48 h; response scale: 0% DMSO, 100% iron-clioquinol control. Potency, µM (highest dose often 46.1 µM), actives largely listed as activators. 410,000 compounds, 0.063% hits; note: nearly all actives have a fitted effect of over 55% in size
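Yeast growth medium received pinned compounds, then yeast cells expressing toxic A-beta were added; plates incubated at 30 C for 48 hr. Growth read as absorbance at 600 nm, normalized to DMSO and equimolar FeCl3 plus clioquinol controls.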
PTAP TSG101 blk: blocks PTAP/TSG101 interaction to inhibit HIV-1 budding. Fluorescence polarization, FITC-PTAP peptide / Tsg101 binding. Potency, µM (titrated, usually from 115 µM), inactives show at the top dose activity change, negative = inhibition, hits mostly inhibitors. 340,000 tested, under 10 active. AID 493005; active = well fitted inhibition curve with a large enough effect in the main read-out, with a control signal flat, not every such curve was filed as active; inconclusive = small, poorly fitted or top-dose-only effect, or effect the other way, or a change in a side signal; inactive = no such curve, though single readings can be large or run the other way; note: % of control where 0% means no effect
Target sequence (Q99816 whole entry, looked up): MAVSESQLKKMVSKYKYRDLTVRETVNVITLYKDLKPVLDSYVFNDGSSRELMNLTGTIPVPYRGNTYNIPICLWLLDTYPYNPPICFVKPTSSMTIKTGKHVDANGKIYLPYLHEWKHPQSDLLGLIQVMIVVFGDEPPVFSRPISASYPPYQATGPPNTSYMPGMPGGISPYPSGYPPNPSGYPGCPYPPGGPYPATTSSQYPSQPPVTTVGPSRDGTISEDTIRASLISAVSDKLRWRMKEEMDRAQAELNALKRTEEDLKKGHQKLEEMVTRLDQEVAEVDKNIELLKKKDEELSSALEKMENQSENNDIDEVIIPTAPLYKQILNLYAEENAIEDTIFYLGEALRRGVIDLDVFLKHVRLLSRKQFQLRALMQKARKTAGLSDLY
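Compounds were pin-transferred onto Tsg101 binding domain (10 uM final) in HEPES pH 7.5 buffer, then FITC-PTAP peptide was added at 50 nM final. After 20 min at RT, polarization reported peptide displacement across a qHTS concentration series.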
Numbers without * were called inactive; i = inactive; ? = inconclusive; . = no result given. In the library only some 2.1% were active in any assay of this set; here they are far more common. Unless noted, calls come from the whole dose curve; as a rule, active = well fitted curve in the direction sought with a large enough effect; inconclusive = small, poorly fitted or top-dose-only effect, or another doubt; inactive = no such curve, though single readings can be large; an effect the other way counts as inactive or inconclusive. Potency is the fitted concentration of half-maximal effect.

SMILES | aSyn rescue | TDP43 rescue | FUS yeast rescue | Abeta rescue | PTAP TSG101 blk
CCC(C(=O)Nc1ccc(F)cc1F)n1nc(-c2ccccc2)c2c(c1=O)CCCC2 (configuration not stated) | . | ? | i | i | .
O=C1c2sc3nc4ccccc4n3c2C(=O)N1c1ccccc1Cl | -1% | 11µM* | i | i | -6%
COC(=O)[C@]12C[C@H](CC(=O)NCc3cccc(C(F)(F)F)c3)C(=O)N(Cc3ccc4c(c3)OCO4)C1=C[C@H](C(C)C)O[C@@H]2C1CC1 | . | . | 8.9µM* | . | .
CCC1CCc2sc(C(=O)O)cc2C1 (configuration not stated) | 18% | 14µM* | i | i | -5%
O/N=C/c1ccc(OCc2ccccc2)c(Cl)c1 | -5% | 22µM* | i | i | -6%
COc1cc(CN(C)C)cc(C=O)c1O | -3% | -19% | i | i | 1%
C=C1C(=O)[C@]23C[C@H]1CCC2[C@@]1(C)C(C[C@@H]3O)[C@](C)(C(=O)OC)CC[C@@H]1OC(C)=O (some centres not stated) | -81% | ? | i | i | .
COC(=O)c1ccc(Nc2nc(-c3ccc(C)cc3)nc3ccccc23)cc1 | . | 14µM* | i | i | .
O=S(=O)(Nc1nc(SCc2ccc(Cl)cc2)n[nH]1)c1ccc(F)cc1 | 0% | 20µM* | i | ? | 0%
Cc1c2cnn(CC(=O)NCCc3ccccc3)c(=O)c2c(C)n1Cc1ccccc1 | . | 5% | i | i | .
O=C(O)c1cncc(C#CCC2CCCCC2)c1 | 3% | 14µM* | i | i | -1%
COC(=O)[C@@]12CCCCC3=C1N(CCC3)C(=O)[C@H]2CC(=O)NCc1ccc(OC)c(OC)c1 | . | . | i | . | .
O=C(CSc1c2c(nc3cc(Cl)ccc13)CCCC2)N1CCN(c2ccccc2)CC1 | . | 20µM* | ? | i | .
CCOC(=O)N1C(=O)[C@](c2ccc(Cl)cc2)(C(C)C)N1C(=O)OCC | -16% | 16µM* | i | i | 3%
COc1cccc(CNC(=O)C[C@H]2CC[C@H]3[C@@H](COc4ccc(NC(=O)c5cccs5)cc4C(=O)N3C)O2)c1 | . | . | i | . | .
COc1ccc(CCNC(=O)c2ccc(CS(=O)(=O)c3ccc(Cl)cc3)o2)cc1OC | -2% | -28% | i | i | -7%
Cc1c(C(=O)O)cnc2cc(-c3ccc(Cl)cc3)nn12 | -4% | 3.5µM* | i | i | -1%
CCc1cc(=O)oc2cc(OCC(=O)OC)c(Cl)cc12 | 1% | 11µM* | i | i | -11%
Cc1ccc(Cl)cc1-n1ncc2c(NC3CCCCC3)ncnc21 | . | 13µM* | i | i | .
O=C(O)c1cccc(N/N=C/c2ccc(F)c(F)c2)c1 | -41% | 25µM* | i | i | -5%
Cn1ccc2c(-c3ccc4[nH]ccc4c3)cc3c(c21)C1CCC3O1 (configuration not stated) | 14% | 16µM* | i | i | .
CC1(C(=O)Nc2ccc3c(c2)OCCO3)CCN1C(=O)c1ccccc1CCc1ccccc1 (configuration not stated) | 2% | 14µM* | i | i | .
CC(C)(C)c1ccc(-c2cn(C[C@H](Cc3ccccc3)n3c(=O)c4ccccc4n3Cc3ccco3)nn2)cc1 | . | . | i | . | .
CC1CC(C)CN(c2nc(N(C)c3ccccc3)nc(N)c2[N+](=O)[O-])C1 (configuration not stated) | 16% | 18µM* | i | i | -8%
CCCCOc1ccc(C(=O)Oc2cc(C)[nH]c(=O)c2[N+](=O)[O-])cc1 | -2% | 18µM* | i | i | 1%
SMILES | aSyn rescue | TDP43 rescue | FUS yeast rescue | Abeta rescue | PTAP TSG101 blk
Cc1nn2c(=O)cc(COC(=O)c3c(F)cccc3Cl)nc2s1 | 13% | 35µM* | i | i | -7%
COc1cc(-c2nnc(SCc3c(F)cccc3Cl)o2)cc(OC)c1OC | 1% | ? | i | i | -5%
OC(c1ccc(F)cc1)c1nc(-c2cc3ccccc3o2)cs1 (configuration not stated) | ? | 25µM* | i | ? | .
CCCCC(=O)N(Cc1ccccc1)c1ccccc1C(=O)Nc1cc(OC)ccc1OC | . | . | i | . | .
CN(C)CC(=O)Nc1nc(-c2ccccc2)cs1 | -18% | 6% | i | i | -2%
CC(C)CC(NS(=O)(=O)OCC(Cl)(Cl)Cl)c1ccccc1 (configuration not stated) | -54% | -91% | i | i | -5%
COc1ccc(C(=O)NCC(c2cccnc2)N2CCc3ccccc3C2)cc1OC (configuration not stated) | . | 4% | i | i | .
CC(=O)C1(O)C(C)CC2C3CC=C4CC(O)CCC4(C)C3CCC21C (configuration not stated) | 16% | -10% | i | i | -4%
COc1ccc(-c2nn(-c3ccccc3)cc2/C=C/C(=O)N(C)CC(=O)Nc2cccc(F)c2)cc1OC | 2% | ? | ? | i | 2%
COc1ccc(C(=O)O/N=C(/c2ccccc2)c2ccncc2)cc1OC | 1% | ? | i | i | -1%
C[C@@]12CCC3[C@@](CCC4[C@@]3(C)CCC[C@@]4(C)C(=O)O)(CC1=O)C2 (some centres not stated) | 5% | 20µM* | i | i | -2%
COc1ccc(S(=O)Cc2ccc(C(=O)N3CCN(c4cccc(C)c4C)CC3)o2)cc1 (configuration not stated) | 5% | 20µM* | i | i | 1%
CCCN(C(=O)CCc1nc(-c2ccccc2F)no1)c1ccc(CC)cc1 | . | -12% | i | i | .
O=[N+]([O-])c1ccc(Sc2nccn2Cc2ccccc2)c([N+](=O)[O-])c1 | -7% | 14µM* | . | i | -2%
Cc1ccc(N2CCN(C(=O)c3c(C)oc4ncnc(N5CCCCC5)c34)CC2)c(C)c1 | . | ? | ? | i | .
Cn1ccc2c(-c3ccc(F)nc3)cc3c(c21)C1CCC3O1 (configuration not stated) | 1% | ? | i | i | .
CCn1cc(Br)c(C(=O)Nc2ccc(Cl)cc2Cl)n1 | 2% | 4.5µM* | i | i | -5%
COc1ccc(-c2[nH]c(-c3ccc4c(c3)OCO4)nc2-c2ccccc2)cc1 | -18% | 16µM* | ? | i | 1%
COc1ccc(N2CCN(c3ncnc4scc(-c5ccc(C)cc5)c34)CC2)cc1 | -1% | ? | i | i | 0%
COc1ccc(OC)c2sc(N3CCN(C(=O)C4CC4)CC3)nc12 | . | 0% | i | i | .
CCCCOCCCNC(=O)C[C@@H]1C[C@@]2(C(=O)OC)CC(C)(C)CC=C2N(Cc2cccc3ccccc23)C1=O | ? | 11% | ? | i | .
O=C1C=C(c2cccc(Cl)c2)C[C@@H](c2ccc3c(c2)OCO3)C1 | 13% | ? | i | i | -6%
N#Cc1cccc(-c2nnc(SCc3ccccc3C#N)o2)c1 | 13% | 18µM* | i | i | -12%
N#Cc1ccc(/C=C2\C=Cc3ccccc32)cc1 | -9% | . | . | . | .
Nc1ccc2c(c1)-c1ccc(F)cc1C2=O | 14µM* | -17% | . | i | -1%
CCCCCCCC/C=C\CCCCCCCC(=O)NCc1ccc(O)c(OC)c1 | 2% | . | . | . | .
CC1(C(=O)Nc2cnc3ccccc3c2)CCN1Cc1cc2ccccc2o1 (configuration not stated) | 11% | 0% | i | i | .
COc1ccc(/C=C/C(=O)c2c(O)c(OC)c3occc3c2OC)cc1OC | -6% | . | . | . | .
